# Measurements from ChEMBL document CHEMBL3988442, “University of Dundee, Small-Polar-MMV Screening Library” (2021).
# For some assays here: Potency and affinity values are given separately.
# Legend:
# [1] = biological target: T1, Methionyl-tRNA synthetase, putative (Leishmania donovani (strain BPK282A1)) (UniProt E9BF75); assay: Leishmania donovani Methionine tRNA synthetase (LdMetRS):v7. Dose response assay; type: functional; design: conc 80 nM, time 150 minutes
# T1 sequence (whole entry): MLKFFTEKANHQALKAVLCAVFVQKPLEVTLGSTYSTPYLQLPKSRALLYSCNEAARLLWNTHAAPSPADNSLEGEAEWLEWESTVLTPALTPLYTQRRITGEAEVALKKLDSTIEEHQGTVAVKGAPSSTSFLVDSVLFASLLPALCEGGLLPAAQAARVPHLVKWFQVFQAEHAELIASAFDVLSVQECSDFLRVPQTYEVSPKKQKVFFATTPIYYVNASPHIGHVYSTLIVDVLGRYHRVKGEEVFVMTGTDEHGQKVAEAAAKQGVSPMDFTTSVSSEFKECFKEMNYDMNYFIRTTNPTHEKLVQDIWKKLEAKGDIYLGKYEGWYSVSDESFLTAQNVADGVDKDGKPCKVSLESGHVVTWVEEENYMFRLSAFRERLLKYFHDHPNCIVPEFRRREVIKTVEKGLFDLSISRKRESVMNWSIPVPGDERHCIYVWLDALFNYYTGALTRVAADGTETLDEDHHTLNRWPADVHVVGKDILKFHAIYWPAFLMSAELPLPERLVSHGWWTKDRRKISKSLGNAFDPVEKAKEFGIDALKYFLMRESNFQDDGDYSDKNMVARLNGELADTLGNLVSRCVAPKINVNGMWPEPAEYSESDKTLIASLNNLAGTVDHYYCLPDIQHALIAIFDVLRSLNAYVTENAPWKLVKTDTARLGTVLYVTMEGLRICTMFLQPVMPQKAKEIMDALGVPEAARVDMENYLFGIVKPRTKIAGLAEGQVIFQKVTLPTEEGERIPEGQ
# [2] = biological target: Protein translocase subunit SecA (Escherichia coli (strain K12)) (UniProt P10408); assay: Assay to Identify E. coli SecA ATPase Inhibitors; type: functional; design: scale not given: direction of the effect not stated beside the values; settings: 30 µM
# Sequence of Protein translocase subunit SecA (Escherichia coli (strain K12)) (P10408 whole entry): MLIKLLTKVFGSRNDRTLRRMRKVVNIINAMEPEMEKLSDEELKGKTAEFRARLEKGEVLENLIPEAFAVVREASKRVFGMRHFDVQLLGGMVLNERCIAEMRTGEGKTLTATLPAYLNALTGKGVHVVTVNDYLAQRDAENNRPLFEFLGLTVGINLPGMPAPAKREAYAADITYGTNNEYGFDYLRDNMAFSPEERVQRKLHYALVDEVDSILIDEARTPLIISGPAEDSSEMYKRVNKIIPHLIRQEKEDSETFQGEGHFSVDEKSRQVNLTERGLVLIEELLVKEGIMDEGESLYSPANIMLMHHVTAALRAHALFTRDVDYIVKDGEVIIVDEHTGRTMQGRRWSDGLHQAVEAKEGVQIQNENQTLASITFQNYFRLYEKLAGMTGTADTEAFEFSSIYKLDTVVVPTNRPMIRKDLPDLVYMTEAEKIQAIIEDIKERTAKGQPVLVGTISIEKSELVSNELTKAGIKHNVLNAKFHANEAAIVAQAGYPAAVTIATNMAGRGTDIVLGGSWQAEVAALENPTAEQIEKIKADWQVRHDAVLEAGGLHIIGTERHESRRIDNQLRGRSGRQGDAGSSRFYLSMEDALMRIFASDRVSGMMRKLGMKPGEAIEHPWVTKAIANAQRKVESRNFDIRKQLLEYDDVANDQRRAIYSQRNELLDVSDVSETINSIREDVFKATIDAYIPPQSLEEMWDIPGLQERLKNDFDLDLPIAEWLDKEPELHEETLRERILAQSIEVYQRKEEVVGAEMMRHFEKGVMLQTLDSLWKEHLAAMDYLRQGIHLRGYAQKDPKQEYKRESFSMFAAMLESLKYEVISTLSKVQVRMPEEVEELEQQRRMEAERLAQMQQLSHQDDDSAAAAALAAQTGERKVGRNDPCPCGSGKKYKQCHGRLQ
# [3] = biological target: T2, Ubiquitin-activating enzyme e1, putative (Leishmania donovani (strain BPK282A1)) (UniProt E9BSI1); assay: Leishmania donovani Ubiquitin Activating Enzyme (LdE1); type: functional; design: scale not given: direction of the effect not stated beside the values; settings: 30 µM
# T2 sequence (whole entry): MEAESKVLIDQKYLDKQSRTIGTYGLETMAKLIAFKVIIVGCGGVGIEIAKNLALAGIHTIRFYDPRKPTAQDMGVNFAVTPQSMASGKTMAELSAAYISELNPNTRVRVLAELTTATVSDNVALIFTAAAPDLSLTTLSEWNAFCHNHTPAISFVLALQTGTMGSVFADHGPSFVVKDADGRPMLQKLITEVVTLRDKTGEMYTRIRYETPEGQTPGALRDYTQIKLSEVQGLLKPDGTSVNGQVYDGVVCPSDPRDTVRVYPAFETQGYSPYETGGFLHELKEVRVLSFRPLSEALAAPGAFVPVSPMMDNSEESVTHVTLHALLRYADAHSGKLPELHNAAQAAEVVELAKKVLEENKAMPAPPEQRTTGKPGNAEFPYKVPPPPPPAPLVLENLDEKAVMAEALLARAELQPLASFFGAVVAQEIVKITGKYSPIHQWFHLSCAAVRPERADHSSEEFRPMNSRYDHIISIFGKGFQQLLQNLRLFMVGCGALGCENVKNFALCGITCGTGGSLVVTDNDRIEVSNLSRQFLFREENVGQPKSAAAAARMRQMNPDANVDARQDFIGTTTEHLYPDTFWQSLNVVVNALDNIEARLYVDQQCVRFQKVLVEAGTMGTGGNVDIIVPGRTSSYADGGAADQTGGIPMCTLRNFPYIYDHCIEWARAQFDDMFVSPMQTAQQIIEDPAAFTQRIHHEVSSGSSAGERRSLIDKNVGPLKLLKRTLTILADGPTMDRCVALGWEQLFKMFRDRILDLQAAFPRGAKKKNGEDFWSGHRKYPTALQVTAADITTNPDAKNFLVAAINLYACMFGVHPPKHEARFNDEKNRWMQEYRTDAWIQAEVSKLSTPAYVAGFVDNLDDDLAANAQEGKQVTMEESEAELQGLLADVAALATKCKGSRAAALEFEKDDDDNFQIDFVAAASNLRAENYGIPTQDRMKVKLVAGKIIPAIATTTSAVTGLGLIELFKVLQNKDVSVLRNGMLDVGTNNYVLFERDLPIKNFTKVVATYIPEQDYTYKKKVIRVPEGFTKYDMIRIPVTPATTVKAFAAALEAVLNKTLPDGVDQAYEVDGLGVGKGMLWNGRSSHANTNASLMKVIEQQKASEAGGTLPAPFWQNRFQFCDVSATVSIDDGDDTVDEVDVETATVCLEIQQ
# [4] = biological target: AMP-activated protein kinase, AMPK (Homo sapiens) (UniProt P54646+O43741+P54619+Q9UGJ0+Q9Y478+Q13131+Q9UGI9); assay: AMP-dependent Kinase enzyme assay. An in vitro enzyme assay that detects ADP turnover that is directly proportional to AMPK activity. This uses naive AMPK that is activated during the assay with MK-8722; type: functional; design: scale not given: direction of the effect not stated beside the values; settings: 30 µM
# [5] = biological target: Sialic acid-binding Ig-like lectin 9 (Homo sapiens) (UniProt Q9Y336); assay: Hs-Siglec9 ALPHAscreen SOP 20170721; design: scale not given: direction of the effect not stated beside the values; settings: 10 µM
# Sequence of Sialic acid-binding Ig-like lectin 9 (Homo sapiens) (Q9Y336 whole entry): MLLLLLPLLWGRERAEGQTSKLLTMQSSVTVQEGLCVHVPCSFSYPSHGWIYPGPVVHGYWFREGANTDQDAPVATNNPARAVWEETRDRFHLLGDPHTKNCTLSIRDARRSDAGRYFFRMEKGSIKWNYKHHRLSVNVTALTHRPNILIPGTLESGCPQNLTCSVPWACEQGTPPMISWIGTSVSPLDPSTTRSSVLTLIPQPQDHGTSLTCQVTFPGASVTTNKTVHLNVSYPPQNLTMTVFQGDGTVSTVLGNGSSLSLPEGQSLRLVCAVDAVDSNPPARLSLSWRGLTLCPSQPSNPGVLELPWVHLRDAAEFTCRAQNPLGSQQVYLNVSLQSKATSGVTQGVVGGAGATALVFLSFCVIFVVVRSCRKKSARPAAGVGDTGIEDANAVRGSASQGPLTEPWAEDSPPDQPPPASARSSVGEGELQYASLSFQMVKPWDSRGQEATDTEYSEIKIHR
# Trypanosoma cruzi = assay: Trypanosoma cruzi phosphomannomutase and mannose-1-phosphate guanylyltransferase assay; type: functional; design: scale not given: direction of the effect not stated beside the values; settings: 10 µM
# [6] = biological target: T3, Arginase-2, mitochondrial (Homo sapiens) (UniProt P78540); assay: in vitro enzyme assay to detect the production of urea directly proportional to the activity of Arginase II; type: functional; design: scale not given: in the data most compounds retested in dose-response had high values; settings: 33.3 µM
# T3 sequence (whole entry): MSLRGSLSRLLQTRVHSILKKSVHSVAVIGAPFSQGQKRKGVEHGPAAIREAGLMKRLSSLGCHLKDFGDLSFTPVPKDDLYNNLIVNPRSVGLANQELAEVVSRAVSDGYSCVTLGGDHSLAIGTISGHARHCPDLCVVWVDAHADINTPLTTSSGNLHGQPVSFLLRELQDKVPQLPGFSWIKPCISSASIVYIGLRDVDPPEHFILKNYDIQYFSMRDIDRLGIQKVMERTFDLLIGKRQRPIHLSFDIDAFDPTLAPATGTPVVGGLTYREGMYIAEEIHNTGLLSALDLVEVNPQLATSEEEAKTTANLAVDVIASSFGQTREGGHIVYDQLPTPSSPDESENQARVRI
# [7] = biological target: T4, Proteasome subunit beta (Trypanosoma cruzi) (UniProt O96673); assay: Trypanosoma cruzi proteasome chymotrypsin-like activity (TcProtChymo) assay.; type: functional; design: scale not given: in the data most compounds retested in dose-response had high values; settings: 9.37 µM
# T4 sequence (whole entry): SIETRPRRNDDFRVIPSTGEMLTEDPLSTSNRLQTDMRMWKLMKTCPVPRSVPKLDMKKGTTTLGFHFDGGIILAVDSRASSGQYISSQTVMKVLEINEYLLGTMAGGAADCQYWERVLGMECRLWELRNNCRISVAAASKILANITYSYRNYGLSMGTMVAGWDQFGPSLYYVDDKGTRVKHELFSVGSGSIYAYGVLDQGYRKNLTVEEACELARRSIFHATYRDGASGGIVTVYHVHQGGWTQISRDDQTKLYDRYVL
# Homo sapiens = organism: Homo sapiens; assay: To identify inhibition of the IFN signalling (Jak-Stat) pathway via expression of an eGFP reporter gene under the control of an IFN-stimulated response element (ISRE) containing MxA promoter.; type: functional; design: scale not given: direction of the effect not stated beside the values; settings: 30 µM
# [8] = biological target: T5, Tyrosyl-tRNA synthetase, putative (Trypanosoma cruzi (strain CL Brener)) (UniProt Q4DSP6); assay: Trypanosoma cruzi tyrosyl tRNA synthetase (TcYRS) _High Tyrosine SOP; type: functional; design: scale not given: in the data most compounds retested in dose-response had high values; settings: 30 µM
# T5 sequence (whole entry): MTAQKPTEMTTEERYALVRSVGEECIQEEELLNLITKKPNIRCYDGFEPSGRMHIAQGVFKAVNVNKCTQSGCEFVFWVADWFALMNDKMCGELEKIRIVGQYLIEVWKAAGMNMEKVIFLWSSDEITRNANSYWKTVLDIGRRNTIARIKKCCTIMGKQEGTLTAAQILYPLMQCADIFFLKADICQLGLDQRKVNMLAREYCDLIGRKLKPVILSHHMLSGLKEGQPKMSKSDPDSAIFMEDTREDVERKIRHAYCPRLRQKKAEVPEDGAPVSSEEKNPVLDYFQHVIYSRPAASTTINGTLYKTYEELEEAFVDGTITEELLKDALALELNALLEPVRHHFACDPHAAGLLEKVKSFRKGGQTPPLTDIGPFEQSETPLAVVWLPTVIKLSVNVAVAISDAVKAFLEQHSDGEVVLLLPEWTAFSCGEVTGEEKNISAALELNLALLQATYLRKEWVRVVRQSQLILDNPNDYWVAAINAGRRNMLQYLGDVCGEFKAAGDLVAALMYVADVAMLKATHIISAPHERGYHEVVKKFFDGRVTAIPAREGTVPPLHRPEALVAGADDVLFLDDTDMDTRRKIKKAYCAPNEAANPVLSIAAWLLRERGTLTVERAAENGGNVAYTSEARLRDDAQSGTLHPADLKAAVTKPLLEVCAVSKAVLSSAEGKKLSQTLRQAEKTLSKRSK
# [9] = biological target: T5, Tyrosyl-tRNA synthetase, putative (Trypanosoma cruzi (strain CL Brener)); assay: Trypanosoma cruzi tyrosyl tRNA synthetase (TcYRS) SOP; type: functional; design: scale not given: direction of the effect not stated beside the values; settings: 30 µM
# [10] = biological target: Chromo domain-containing protein 1 (Saccharomyces cerevisiae (strain ATCC 204508 / S288c) (Baker's yeast)) (UniProt P32657); assay: ScCHD-1 Enzyme Inhibition Assay; type: functional; design: scale not given: in the data most compounds retested in dose-response had high values; settings: 30 µM
# Sequence of Chromo domain-containing protein 1 (Saccharomyces cerevisiae (strain ATCC 204508 / S288c) (Baker's yeast)) (P32657 whole entry, the tested form may be a part): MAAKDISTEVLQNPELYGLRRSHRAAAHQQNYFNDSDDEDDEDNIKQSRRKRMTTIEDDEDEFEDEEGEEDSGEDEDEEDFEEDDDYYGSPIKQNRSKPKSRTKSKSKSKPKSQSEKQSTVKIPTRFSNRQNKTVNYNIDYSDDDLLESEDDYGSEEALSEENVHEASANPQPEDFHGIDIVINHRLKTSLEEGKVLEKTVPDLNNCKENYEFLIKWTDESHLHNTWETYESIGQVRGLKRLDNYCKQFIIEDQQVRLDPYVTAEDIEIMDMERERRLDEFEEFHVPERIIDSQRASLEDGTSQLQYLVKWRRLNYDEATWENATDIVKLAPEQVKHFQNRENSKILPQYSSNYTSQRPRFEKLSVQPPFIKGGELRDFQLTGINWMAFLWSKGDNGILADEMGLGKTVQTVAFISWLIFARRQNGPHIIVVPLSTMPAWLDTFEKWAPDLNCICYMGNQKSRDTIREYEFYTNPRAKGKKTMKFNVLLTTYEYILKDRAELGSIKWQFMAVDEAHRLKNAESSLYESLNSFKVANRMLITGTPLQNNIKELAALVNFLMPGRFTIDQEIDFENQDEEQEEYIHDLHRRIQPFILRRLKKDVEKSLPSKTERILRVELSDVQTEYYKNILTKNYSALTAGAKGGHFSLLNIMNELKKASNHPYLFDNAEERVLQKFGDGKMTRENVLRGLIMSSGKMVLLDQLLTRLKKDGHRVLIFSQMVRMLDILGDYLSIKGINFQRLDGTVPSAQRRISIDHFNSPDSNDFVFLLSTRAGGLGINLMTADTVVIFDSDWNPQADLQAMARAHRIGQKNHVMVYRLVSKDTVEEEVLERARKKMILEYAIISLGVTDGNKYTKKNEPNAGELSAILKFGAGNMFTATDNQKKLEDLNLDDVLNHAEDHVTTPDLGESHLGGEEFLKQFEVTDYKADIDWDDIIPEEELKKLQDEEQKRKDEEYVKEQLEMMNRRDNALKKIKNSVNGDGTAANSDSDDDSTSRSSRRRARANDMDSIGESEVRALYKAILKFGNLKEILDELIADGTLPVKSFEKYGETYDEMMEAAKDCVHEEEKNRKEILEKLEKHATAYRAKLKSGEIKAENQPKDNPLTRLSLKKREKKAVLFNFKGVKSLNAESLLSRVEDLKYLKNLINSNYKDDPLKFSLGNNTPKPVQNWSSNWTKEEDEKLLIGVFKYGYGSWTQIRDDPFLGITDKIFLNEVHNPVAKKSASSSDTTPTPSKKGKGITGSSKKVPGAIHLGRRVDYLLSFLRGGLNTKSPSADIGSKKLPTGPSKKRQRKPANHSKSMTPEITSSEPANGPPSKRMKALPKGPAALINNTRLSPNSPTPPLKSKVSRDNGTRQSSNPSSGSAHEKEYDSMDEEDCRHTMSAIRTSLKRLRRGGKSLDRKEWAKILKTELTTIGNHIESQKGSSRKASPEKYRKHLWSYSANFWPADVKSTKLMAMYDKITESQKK
compound,measurement,setting,value
CCN(CC)c1ccc2ccc(C(=O)NC3CC3)cn12,PXC50,[1]; MAX_EFFECT 23.88888889,< 4
same,PXC50,[1]; MAX_EFFECT 27.69953052,< 4
same,PXC50,[1]; MAX_EFFECT 36.60245184,< 4
same,PXC50,[1]; MAX_EFFECT 45.65217391,< 4
same,PXC50,[1]; MAX_EFFECT 46.2585034,< 4
Cc1nc2cc(=O)[nH]n2c(C)c1CC(=O)Nc1ccc2ccccc2n1,PXC50,"[1]; BOTTOM 1.14070889, HILLSLOPE 1.278083227, MAX_EFFECT 56.52173913, TOP 100.0",4.1
same,PXC50,[1]; MAX_EFFECT 23.76395534,< 4
same,PXC50,[1]; MAX_EFFECT 26.29558541,< 4
same,PXC50,[1]; MAX_EFFECT 33.33333333,< 4
same,PXC50,[1]; MAX_EFFECT 45.21452145,< 4
same,Percent Effect,[2],-3.58%
same,Percent Effect,[3],5.26%
same,Percent Effect,[4],-24.7%
same,Percent Effect,[5],6.53%
same,Percent Effect,Trypanosoma cruzi,0.564%
same,Percent Effect,[6],-6.51%
same,Percent Effect,[7],-1.34%
same,Percent Effect,Homo sapiens,-15.5%
same,Percent Effect,[8],16.2%
same,Percent Effect,[9],12.2%
same,Percent Effect,[10],-1.37%
CS(=O)(=O)N1CCN(c2ccc3ccc(C(=O)NC4CC4)cn23)CC1,PXC50,"[1]; BOTTOM 0.676888483, HILLSLOPE 1.632295337, MAX_EFFECT 62.22222222, TOP 67.77025413",4.71
same,PXC50,"[1]; BOTTOM 0.960464126, HILLSLOPE 4.237364112, MAX_EFFECT 56.37583893, TOP 52.03393569",4.89
same,PXC50,"[1]; BOTTOM 1.708048652, HILLSLOPE 3.091987727, MAX_EFFECT 59.02777778, TOP 55.32905726",4.97
same,PXC50,"[1]; BOTTOM 3.037239637, HILLSLOPE 2.011804467, MAX_EFFECT 63.24110672, TOP 62.63598189",4.98
same,PXC50,"[1]; BOTTOM -1.02344126, HILLSLOPE 1.263595064, MAX_EFFECT 66.72443674, TOP 100.0",4.26
